C diff HTS: inhibitors of Clostridium difficile growth. Clostridium difficile clinical isolate growth, OD600, 24 h; hits give low values. growth activity, negative = inhibition, % at 16 µg/mL (by protocol). 86,000 tested, 0.25% active;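 active means mean growth activity at or below -80% and every replicate also at or below -80%; inconclusive means mean at or below -80% but some replicate above -80%; inactive means mean growth activity above -80%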;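 further: 0% = DMSO wells and -100% = levofloxacin 16 µg/mL wells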
T cruzi growth-1: T. cruzi proliferation inhibition. T. cruzi beta-gal in NIH3T3, GalScreen luminescence, 90 h. AID 624255. inhibition, % at 8.34 µM. 77,000 tested, 5.9% active;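 active means mean inhibition above about 93%, with at least 55% of replicates each passing it, limit read from the data, passing the limit was not always enough; inconclusive means only one of those two conditions holds; inactive means neither condition holds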
Pf Dd2 growth: P. falciparum Dd2 growth inhibition. AID 1159554. SYBR Green, 72 h; hits give low values. activity change, % at 10 µM. 94,000 tested, 2.3% active; in the data active means activity change below about -80%; inconclusive means no clear call, values can overlap the other calls
T cruzi growth-2: Trypanosoma cruzi proliferation inhibition; T. cruzi beta-gal in NIH3T3, GalScreen luminescence, 90 h; 5,600 tested, 72% active; AID 651739; inhibition, % at 8.35 µM; shares compounds with T cruzi growth-1;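 active means mean replicate inhibition above about 95% and at least 55% of replicates individually reaching it, limit read from the data; inconclusive means only one of the two criteria is met; inactive means neither criterion is met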
T cruzi growth-3: inhibitors of T. cruzi proliferation | shares compounds with T cruzi growth-1 | T. cruzi beta-gal in NIH3T3, GalScreen luminescence, 90 h | inhibition, % at 2.09 µM | 5,600 tested, 21% active | AID 651740;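 active means mean inhibition above about 95%, with at least 55% of replicates also reaching it, limit read from the data; inconclusive means meets just one of the two conditions; inactive means meets neither condition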;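 further: plate controls were neutral control median for no effect and positive control median for full effect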
3T3 cytotox: kills mouse NIH/3T3 fibroblasts; shares compounds with T cruzi growth-1; NIH/3T3 viability, CellTiter-Glo ATP luminescence, 90 h; cytotoxicity (signal decrease), % at 8.35 µM; 5,600 tested, 14% active;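 active means mean signal decrease across replicates above about 35% based on untreated-well scatter, with enough replicates individually passing, limit read from the data; inconclusive means no rule stated though some were filed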;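 further: 0% = median of neutral control wells and 100% = median of positive control wells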
NIH3T3 tox 2: cytotoxicity in mouse NIH/3T3 fibroblasts. shares compounds with T cruzi growth-1. NIH/3T3 viability, CellTiter-Glo ATP luminescence, 90 h. inhibition, % at 24.9 µM. 5,600 tested, 56% active;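 active means mean loss of cell viability signal at or above a set limit, and enough replicates individually reaching it; inconclusive means meets only the mean limit or only the replicate share; inactive means meets neither condition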;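 further: 0% = median of neutral control wells and 100% = median of positive control wells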
The depositor's hits bear a star; ? = inconclusive; · = not tested or not shown; ! = not active in a repeat. Compounds with a hit are over-represented: about 6.8% of the library has one in this group of screens.

SMILES | C diff HTS | T cruzi growth-1 | Pf Dd2 growth | T cruzi growth-2 | T cruzi growth-3 | 3T3 cytotox | NIH3T3 tox 2
COc1ccccc1NC(=O)N1CCCCN2[C@H](C1)[C@H](c1ccc(C#CC3CCCC3)cc1)[C@@H]2CO | -3 | 92 | -7 | · | · | · | ·
Cc1ccc(S(=O)(=O)N(C)C[C@H]2OCCCC[C@@H](C)Oc3ccc(NC(=O)NC(C)C)cc3C(=O)N([C@H](C)CO)C[C@@H]2C)cc1 | -12 | -58 | -34 | · | · | · | ·
CC(C)NC(=O)N(C)C[C@@H]1Oc2ccc(NC(=O)CCCCCC(=O)Nc3ccccc3N)cc2C(=O)N([C@@H](C)CO)C[C@@H]1C | -2 | 24 | 6 | · | · | · | ·
CCCC#Cc1ccc([C@@H]2[C@@H](CO)N(C(=O)C3CCCCC3)[C@H]2C#N)cc1 | 1 | 89 | -34 | · | · | · | ·
C[C@H]1CN([C@@H](C)CO)C(=O)c2cc(NC(=O)Nc3cccc4ccccc34)ccc2O[C@@H]1CN(C)C(=O)Nc1ccc(C(F)(F)F)cc1 | 0 | 24 | -39 | · | · | · | ·
CCS(=O)(=O)Nc1ccc2c(c1)C(=O)N(C)C[C@H](OC)[C@H](C)CN(Cc1ccccn1)[C@H](C)CO2 | · | 99* | 32 | -3 | -18 | -3 | 19
COc1cccc(NC(=O)N(C)C[C@@H]2Oc3cc(C#Cc4ccccc4)ccc3S(=O)(=O)N([C@H](C)CO)C[C@H]2C)c1 | 31 | ? | ? | 99* | 92 | 52* | 39*
Cn1cnc(S(=O)(=O)N2CCCCN3[C@H](CO)[C@H](c4ccc(C#CC5CCCC5)cc4)[C@H]3C2)c1 | -14 | 111* | -41 | 95* | 27 | 30 | 105*
C[C@@H]1CCCCO[C@@H](CN(C)Cc2ccc3c(c2)OCO3)[C@H](C)CN([C@@H](C)CO)C(=O)c2cc(NS(=O)(=O)c3ccc(Cl)cc3)ccc2O1 | · | 34 | 1 | · | · | · | ·
N#C[C@@H]1[C@H](c2ccc(C#Cc3ccccc3F)cc2)[C@H](CO)N1C(=O)C1CCC1 | -1 | 94 | -72 | · | · | · | ·
C[C@H](CO)N1C[C@H](C)[C@H](CN(C)S(=O)(=O)c2ccccc2)Oc2ncc(C#Cc3ccccc3)cc2C1=O | -1 | 98 | -20 | · | · | · | ·
C[C@H]1CN([C@@H](C)CO)S(=O)(=O)c2ccc(C#CC3(O)CCCC3)cc2O[C@@H]1CN(C)C(=O)c1ccncc1 | -8 | -4 | 6 | · | · | · | ·
CO[C@H](CN(C)C(=O)C1CC1)[C@H](C)CN(C(=O)Nc1ccc(C(F)(F)F)cc1)[C@H](C)CO | · | 111* | 17 | 35 | -13 | 1 | 25*
CN(C)C(=O)C[C@H]1CC[C@H]2[C@@H](COC[C@@H](O)CN2C(=O)C2CCCC2)O1 | 10 | -18 | 52 | · | · | · | ·
C[C@H]1CN([C@@H](C)CO)C(=O)c2cc(C#Cc3ccccc3F)cnc2O[C@H]1CN(C)S(=O)(=O)c1ccccc1F | -2 | 97*! | -39 | 107* | 77 | 60* | 40*
C[C@@H]1CN([C@@H](C)CO)S(=O)(=O)c2ccc(C#CC3CCCCC3)cc2O[C@H]1CN(C)C(=O)Cc1ccncc1 | · | ? | -70 | 103* | 78 | 17 | 103*
COc1ccc(S(=O)(=O)N[C@H]2C=C[C@H](CC(=O)N3CCC(Cc4ccccc4)CC3)O[C@H]2CO)cc1 | -7 | 25 | -29 | · | · | · | ·
COc1ccccc1CN1[C@@H](CO)[C@@H]2c3ccccc3N(C(=O)C3CCCC3)C[C@@H]21 | 15 | 7 | -8 | · | · | · | ·
O=S(=O)(Cc1ccccc1)N1CCCCN2[C@H](C1)[C@@H](c1ccc(-c3cncnc3)cc1)[C@@H]2CO | -4 | ? | -10 | 96* | 17 | 8 | 17
COc1ccc2c3c(n(C)c2c1)[C@@H](CO)N(C(=O)C1CC1)CC31CCN(C)CC1 | 4 | · | 8 | · | · | · | ·
Cc1ccc(S(=O)(=O)Nc2ccc3c(c2)C(=O)N([C@H](C)CO)C[C@H](C)[C@@H](CN(C)Cc2ccc4c(c2)OCO4)OCCCC[C@@H](C)O3)cc1 | -3 | 37 | -35 | · | · | · | ·
COc1cccc(NC(=O)N(C)C[C@H]2Oc3cc(C#Cc4ccncc4)ccc3S(=O)(=O)N([C@@H](C)CO)C[C@@H]2C)c1 | -2 | 70 | -54 | · | · | · | ·
COc1ccc2c3c([nH]c2c1)[C@@H](CO)N(S(C)(=O)=O)CC31CCN(C(=O)c2ccncc2)CC1 | -3 | · | 3 | · | · | · | ·
COc1ccc(S(=O)(=O)Nc2cccc3c2O[C@@H](CN(C)Cc2ccc(Oc4ccccc4)cc2)[C@@H](C)CN([C@H](C)CO)C3=O)cc1 | 22 | 71 | -7 | · | · | · | ·
CN1c2ccc(-c3cccc(F)c3)cc2[C@H]2[C@H](CCN2C(=O)c2ccc3c(c2)OCO3)[C@H]1CO | -27 | 36 | 5 | · | · | · | ·
COc1cccc(NC(=O)Nc2ccc3c(c2)C(=O)N(C)C[C@H](OC)[C@@H](C)CN[C@H](C)CO3)c1 | · | -9 | 7 | · | · | · | ·
C/C=C/c1ccc([C@@H]2[C@@H](CO)N3CCCCN(S(=O)(=O)c4cccc(C)c4)C[C@H]23)cc1 | 1 | ? | -40 | 108* | 84 | 28 | 103*
C[C@@H]1CN([C@H](C)CO)C(=O)c2cc(NC(=O)c3ccccc3)ccc2O[C@@H](C)CCCCO[C@H]1CN(C)C(=O)Nc1ccc(C(F)(F)F)cc1 | -4 | 71 | -18 | · | · | · | ·
C[C@@H]1CN([C@H](C)CO)C(=O)c2cc(NS(C)(=O)=O)ccc2O[C@@H](C)CCCCO[C@H]1CN(C)Cc1ccc(C(F)(F)F)cc1 | 10 | 116* | -34 | 107* | 108* | 1 | 98*
CCCC#Cc1ccc([C@@H]2[C@H]3CN(C(=O)c4ccc5c(c4)OCO5)CCCCN3[C@H]2CO)cc1 | 7 | 94 | -34 | · | · | · | ·

Screens (PubChem BioAssay)
